# Bioassay records from PubChem.
# Only a selection was taken, and hits are over-represented in it overall.
# ST2 inh: inhibitors of human ST2 (IL1RL1) binding to IL-33, primary screen, biochemical, AlphaLISA. hit rate 2.3% among 78,000. AlphaLISA ST2-Fc/biotin-IL-33 interaction, 1 h. inhibition, % for hits at 17 µM; in the data active means inhibition above about 30%
# Target sequence (Q01638 whole entry, looked up): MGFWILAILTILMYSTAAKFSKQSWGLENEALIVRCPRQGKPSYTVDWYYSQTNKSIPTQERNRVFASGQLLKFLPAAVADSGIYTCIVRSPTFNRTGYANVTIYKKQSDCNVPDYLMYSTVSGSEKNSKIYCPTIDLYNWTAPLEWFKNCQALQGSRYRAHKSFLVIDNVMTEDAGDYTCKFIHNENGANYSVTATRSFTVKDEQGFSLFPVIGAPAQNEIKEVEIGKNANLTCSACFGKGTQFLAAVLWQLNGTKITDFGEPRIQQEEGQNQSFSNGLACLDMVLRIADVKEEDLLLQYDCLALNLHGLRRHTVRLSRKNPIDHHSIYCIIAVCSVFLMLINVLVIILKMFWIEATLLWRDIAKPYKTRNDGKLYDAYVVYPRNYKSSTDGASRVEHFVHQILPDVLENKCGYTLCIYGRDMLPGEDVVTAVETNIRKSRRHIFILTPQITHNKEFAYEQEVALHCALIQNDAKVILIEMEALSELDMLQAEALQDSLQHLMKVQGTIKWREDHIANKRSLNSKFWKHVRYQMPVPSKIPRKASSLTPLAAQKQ
# Starred values were filed as active, the others as inactive; i = inactive.
SMILES,ST2 inh
Cc1ccccc1OCC(=O)Nc1ccc(C)c(OCc2cc(=O)n3cccc(C)c3n2)c1,i
COc1cc([N+](=O)[O-])ccc1NC(=O)c1cc(I)ccc1Cl,i
Cc1cc(N2CCN(C)CC2)nc2ccc(NC(=O)/C=C/c3cccs3)cc12,i
Cn1cc(C(=O)NC2CCCC2)c2c3ccccc3n(C)c2c1=O,i
O=C1C(NC2CCCCC2)=C(N2CCOCC2)C(=O)c2ccccc21,73%*
COc1ccc(C2CC(c3ccccc3)=NN2C(=O)c2ccc(F)cc2)cc1 (stereo not given),i
CC1CCCC(NC(=O)CN2C(=O)/C(=C/c3ccccc3F)Sc3ccccc32)C1C (stereo not given),32%*
CCOc1ccc(C(=O)Nc2cc(N3CCCS3(=O)=O)ccc2C)cc1,i
N#Cc1c(NC(=O)c2cc(-c3ccc4c(c3)OCO4)on2)sc2c1CCC2,i
O=C(O)c1cc(-c2cccc3cccnc23)cc(S(=O)(=O)N2CCSCC2)c1,i
CC(=O)Nc1ccc(S(N)(=O)=O)cc1,i
Cc1cccnc1NCCNC(C)C(=O)NC1CCCC1 (stereo not given),i
O=C1C=C(c2ccccc2)C[C@H](c2cccs2)[C@H]1n1nnc([N+](=O)[O-])n1,33%*
CCCCN(CCCC)S(=O)(=O)c1ccc(C(=O)Nc2nnc(-c3ccc(F)cc3)o2)cc1,i
CC(C)(C)NC(=O)CN1C(=O)S/C(=C\c2ccccc2)C1=O,i
COc1ccccc1OCc1cc(C(=O)NCc2ccccc2)n[nH]1,i
CC1=N/C(=C\c2ccc(OC(F)F)cc2)C(=O)O1,i
Cc1ccc(C)n1CCN1CCN(CC(=O)Nc2ccccc2F)CC1,i
COc1ccc2cc(S(=O)(=O)n3cnc4cc(C)c(C)cc43)ccc2c1,i
O=C(NCCCN1CCCC1)c1cc2cc3ccc(Cl)cc3nc2o1,i
CCc1nc(C)c(C(=O)Nc2cccc(NC(=O)CCc3ccccc3)c2)o1,i
CCN(CC)C(=O)Cn1cnc2sc(C(=O)Nc3ccc(C(F)(F)F)cc3)c(C)c2c1=O,i
CCc1ccc(CN2CCSCC2)cc1,i
COC(=O)c1ccccc1NS(=O)(=O)c1cc(Br)cc2c1N(C(=O)C1CC1)CC2,i
CC1=C(C(=O)Nc2cccnc2)C(c2cccc(O)c2)n2ncnc2N1 (stereo not given),i
SMILES,ST2 inh
CCOc1ccc(C2Nc3cccc4cccc(c34)N2)cc1,36%*
N#C/C(=C\c1cc(Cl)ccc1O)c1nc2ccccc2[nH]1,35%*
Cc1ccc(N(CC(=O)O)S(C)(=O)=O)cc1C,i
Cc1ccc(N=Cc2cc(Cl)cc([N+](=O)[O-])c2O)c(O)c1,35%*
CCSc1nc(CC(=O)NCc2ccc(CC)cn2)cs1,i
Cn1c(=O)[nH]c(=O)c2c1nc1n2CC(c2ccc(Cl)cc2)=NN1,i
Fc1ccc2nc(N3CCN(c4ccccc4)CC3)sc2c1,i
COc1cccc(-c2nnc(NC(=O)c3ccc(S(=O)(=O)N4CCCCC4C)cc3)o2)c1 (stereo not given),i
COc1ccc(CCNC(=O)CC(c2ccccc2)c2ccccc2)cc1OC,i
O=c1oc(-c2ccccc2)nc2sc3c(c12)CCCCC3,36%*
O=[N+]([O-])c1cccc(N=Cc2ccc(Br)c([N+](=O)[O-])c2)c1,i
COc1ccc(S(=O)(=O)N2CCN(C(=O)c3cccc([N+](=O)[O-])c3)CC2)cc1,i
O=C(Nc1cc2cc(Cl)ccc2oc1=O)c1ccc(Br)cc1,i
NS(=O)(=O)c1ccc(CCNC(=O)COc2ccc(Cl)cc2)cc1,i
CCOCCCNC(=O)c1cc2cc3cc(OC)ccc3nc2o1,i
O=C(O)C[C@@H]1CCN(C(=O)Cc2ccccc2)C[C@@H]1CCN1CCN(c2cccc(C(F)(F)F)c2)CC1,i
O=c1oc(/C=C/c2cccs2)nc2sc3c(c12)CCCC3,i
C=CCOc1ccc(C2N3CC4(CCC)CN2CC(CCC)(C3)C4=O)cc1 (stereo not given),i
N#Cc1nc(COc2ccc(Br)cc2)oc1N1CCCCC1,64%*
O=[N+]([O-])c1ccc(C2Nc3c(cccc3C(F)(F)F)C3C=CCC32)cc1 (stereo not given),i
NC(=O)C1CCCN(C2CC(=O)N(c3ccccc3)C2=O)C1 (stereo not given),i
Cc1cccc(N=c2oc3ccc(Br)cc3cc2C(N)=O)c1,i
COc1ccc2c(c1)CN(c1ccc(C(=O)O)cc1)CO2,i
CC(NC(=O)C1CCC(=O)N1Cc1ccccc1Cl)c1ccc2c(c1)OCCO2 (stereo not given),i
O=[N+]([O-])c1ccc(N2CCN(S(=O)(=O)c3ccc(Cl)c(Cl)c3)CC2)cc1NC1CC1,30%*
SMILES,ST2 inh
Cc1ccc(Cl)cc1NC(=O)c1ccccc1C(=O)Nc1cc(Cl)ccc1C,i
COc1ccc(NC(=O)c2sc3ccccc3c2Cl)cc1Cl,i
O=C(NC[C@H]1O[C@@H](CO)[C@@H](O)[C@H]1N1CCN(c2ccc(F)cc2)CC1)c1cccs1,74%*
CCN(CC)S(=O)(=O)c1ccc(C)cc1,i
CC1CN(C(=O)c2cccc(F)c2)C(C)CN1C(=O)c1cccc(F)c1 (stereo not given),85%*
CC(C)(C)Cc1nnc(NC(=O)c2cccc(Cl)c2)s1,i
N#CC1=C(N)Oc2cc(N)ccc2C1c1ccc(F)c(F)c1 (stereo not given),i
Cc1c(C(=O)Nc2ccccc2C(=O)NC2CCCCC2)cccc1[N+](=O)[O-],i
COc1ccc(-c2cc(C(=O)Nc3cc(Br)ccc3O)no2)cc1,35%*
Cc1ccccc1N=Cc1cc([N+](=O)[O-])ccc1O,i
Cc1ccc(C2=N/C(=C\C(Br)=C\c3ccccc3)C(=O)O2)cc1[N+](=O)[O-],i
O=C1C(Nc2ccc(O)cc2)=CC(=NS(=O)(=O)c2ccc(Cl)cc2)c2ccccc21,87%*
Cc1ccc(C(=O)Nc2ccc(F)c(Cl)c2)o1,i
c1ccc(-c2csc3c4ncnc-4ncn23)cc1,i
COC(=O)c1[nH]c2ccc(Br)cc2c1NC(=O)CN1CCCCC1,i
O=c1[nH]c(-c2cccc(Br)c2)nc2sc3c(c12)CCCC3,i
CCSc1oc(-c2ccco2)nc1S(=O)(=O)c1ccc(Cl)cc1,i
Cc1ccc(N2CCC(N3CCCC(C(=O)N4CCCC4)C3)CC2)nn1 (stereo not given),i
CCOCCn1nc(C)cc1C(=O)N1CCC2(CN(C)C(=O)O2)C1 (stereo not given),i
O=C(COc1ccccc1)N1C[C@@H]2C[C@H](C1)c1c(-c3cc4ccccc4s3)ccc(=O)n1C2,i
O=S(=O)(c1ccccc1)c1nc(-c2ccccc2F)oc1N1CCCCC1,32%*
CCNc1ccnc(-c2cccc3[nH]ccc23)n1,i
O=c1c(NS(=O)(=O)c2cccc(F)c2)ccc2n1C[C@H]1C[C@@H]2CN(S(=O)(=O)c2cccs2)C1,44%*
CC/C=C/c1c(OC)cc(=O)oc1C,i
